Assay results: the supplement of paper PMC5662767
Structures can show the parent of a compound that is named as a salt.

Test system: Drosophila S2 cl14 SmoIP sensor cells
Assay: normalized SmoIP GFP fluorescence (untreated unstimulated = 0%, untreated Hh-stimulated = 100%); higher = more Smo activation sensor fluorescence
Settings: compound concentration: 2 uM, 24 h
[1] = stimulation: Hh conditioned medium (+Hh)
[2] = stimulation: mock conditioned medium (-Hh)
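Further: flow cytometry read-out as median GFP intensity of gated cells, compounds added 30 min before Hh-conditioned or mock medium, mock-treated cells serving as unstimulated baseline.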

| Structure (SMILES) | normalized SmoIP GFP fluorescence [1] | normalized SmoIP GFP fluorescence [2] |
| --- | --- | --- |
| COc1ccc(CNc2nc(N3CCC[C@H]3CO)ncc2C(=O)NCc2ncccn2)cc1Cl [avanafil] | 106% | -2.31% |
| O=C1c2ccccc2C(=O)c2c1ccc(O)c2O [Alizarin] | 141% | -7.96% |
| CC1(C)Cc2c(-c3ccccc3)c(-c3ccc(Cl)cc3)c(CC(=O)O)n2C1 [licofelone] | 121% | -11.2% |
| O=C(O)c1cc2cccc([N+](=O)[O-])c2[nH]1 | 136% | 24.3% |
| Cn1c(=O)n(-c2ccc(C(C)(C)C#N)cc2)c2c3cc(-c4cnc5ccccc5c4)ccc3ncc21 | 113% | -5.01% |
| N#CCNC(=O)c1ccc(-c2ccnc(Nc3ccc(N4CCOCC4)cc3)n2)cc1 | 208% | 53.3% |
| Cc1c(CN2CCN(C(=O)[C@H](C)O)CC2)sc2c(N3CCOCC3)nc(-c3cnc(N)nc3)nc12 | 69.8% | -4.35% |
| CCOc1cc(N)c(Cl)cc1C(=O)NCC1CN(Cc2ccc(F)cc2)CCO1 (centres undefined) [Mosapride-citrate] | 103% | -4.68% |
| CC(C)(C#N)c1ccc(N2C(=O)OCc3cnc4ccc(-c5cnc6ccccc6c5)cc4c32)cc1 | 148% | 28.4% |
| CCCCCCCCCCCC1=C(O)C(=O)C=C(O)C1=O [embelin] | 108% | -2.08% |
| CC(C)(C)NC(=O)[C@H]1CC[C@H]2[C@@H]3CC[C@H]4NC(=O)C=C[C@]4(C)[C@H]3CC[C@]12C [Finasteride] | 77.5% | -9.32% |
| COc1cc(CCc2cc(NC(=O)c3ccc(N4CC(C)NC(C)C4)cc3)n[nH]2)cc(OC)c1 (centres undefined) | 114% | 2.97% |
| COc1cc(OC)c2c(=O)[nH]c(-c3cc(C)c(OCCO)c(C)c3)nc2c1 | 112% | -3.16% |
| CCCOc1ccc(C(=O)OCCN(CC)CC)cc1N [proparacaine-hcl] | 111% | -2.48% |
| CCOC(=O)[C@H](CCc1ccccc1)N[C@H]1CS[C@H](c2cccs2)CN(CC(=O)O)C1=O [temocapril-hcl] | 111% | 0.785% |
| CS(=O)(=O)N1CCc2c(-c3cnc(N)nc3)nc(N3CCOCC3)nc21 | 134% | -15.8% |

| Structure (SMILES) | normalized SmoIP GFP fluorescence [1] | normalized SmoIP GFP fluorescence [2] |
| --- | --- | --- |
| C[C@H](NC(=O)[C@@H](O)c1cc(F)cc(F)c1)C(=O)N[C@@H]1C(=O)N(C)c2ccccc2-c2ccccc21 | 145% | 9.98% |
| C[C@@H]1CCO[C@H]2Cn3cc(C(=O)NCc4ccc(F)cc4F)c(=O)c(O)c3C(=O)N12 | 140% | -15.3% |
| CN(C)Cc1ccc(S(=O)(=O)n2ccc(/C=C/C(=O)NO)c2)cc1 [resminostat-ras2410] | 140% | -5.8% |
| Nc1nc(=O)n([C@@H]2CS[C@H](CO)O2)cc1F [Emtricitabine] | 111% | -14.7% |
| O=C1C[C@@H](c2ccc(O)cc2)Oc2cc(O)cc(O)c21 [Naringenin] | 106% | -6.61% |
| CC(C)N(C[C@H]1O[C@@H](n2cnc3c(N)ncnc32)[C@H](O)[C@@H]1O)[C@H]1C[C@@H](CCc2nc3cc(C(C)(C)C)ccc3[nH]2)C1 | 124% | -2.59% |
| Cc1cc(OCCCS(C)(=O)=O)cc(C)c1-c1cccc(COc2ccc3c(c2)OC[C@H]3CC(=O)O)c1 | 120% | -6.79% |
| Cc1ccccc1C(=O)Nc1ccc(C(=O)N2CCCC(O)c3cc(Cl)ccc32)c(C)c1 (centres undefined) | 111% | -6.61% |
| COC[C@H](NC(=O)c1cnc(C)s1)C(=O)N[C@@H](COC)C(=O)N[C@@H](Cc1ccccc1)C(=O)[C@@]1(C)CO1 [oprozomib-onx-0912] | 81.9% | 26.7% |
| Nc1ccc2ncnc(NCCc3ccc(Oc4ccccc4)cc3)c2c1 | 45.5% | 39.1% |
| Cc1cc(C)c(CNC(=O)c2cc(-c3ccc(CN4CCOCC4)cc3)cc3c2cnn3C2CCCC2)c(=O)[nH]1 | 104% | -0.264% |
| O=c1ncn2nc(Sc3ccc(F)cc3F)ccc2c1-c1c(Cl)cccc1Cl | 79.3% | -2.64% |
| COc1ccccc1Oc1c(NS(=O)(=O)c2ccc(C(C)(C)C)cc2)nc(-c2ncccn2)nc1OCCO [bosentan-hydrate] | 109% | -1.63% |
| CC1=C(C(=O)OC2CCCCC2)C(c2ccc([N+](=O)[O-])cc2)C2=C(CC(C)(C)CC2=O)N1 (centres undefined) | 117% | 4.26% |
| NC(N)=N/N=C/c1c(Cl)cccc1Cl [guanabenz-wy-8678-acetate] | 112% | -4.7% |
| CCCCc1oc2ccccc2c1C(=O)c1cc(I)c(OCCN(CC)CC)c(I)c1 [amiodarone-hcl] | 112% | 1.69% |
